# Reference: PubChem BioAssay AID651808 (Broad Institute, 2012)
# Values joined by “and” are separate entries in the source; they are usually repeats but may differ in a detail not shown here. Equal entries are not always repeated. Records with an inconclusive call do not appear. Active and inactive are the calls of the source. No rule for the calls is given here.
# Experiment: dose response, DH231 delta cqsS, luminescence, dry powder (AID 651808)
# Conditions: V. cholerae DH231 delta cqsS, luxCDABE luminescence, 6 h; at 80 µM; test 2; stronger effect = higher value
row,SMILES,max activity (light induction)
1,CCC(CC)NC(=O)Cc1ccc(-c2ccccc2)cc1,-17.5% (inactive)
2,Cn1nnnc1NCc1ccc(N2CCCC2)cc1,-32.9% (inactive)
3,CCCn1nnnc1NCc1ccccc1Cl,-58.8% (inactive)
4,O=C(Cc1ccccc1C(F)(F)F)NC1CCCC1,-7.17% (inactive)
5,O=C(Cc1ccccc1Cl)NC1CCCC1,-18.1% (inactive)
6,CCn1nnnc1NCc1ccc(C(C)C)cc1,-41.8% (inactive) and -46.4% (inactive)
7,CC(C)NC(=O)Cc1ccc(-c2ccccc2)cc1,-26.8% (inactive)
8,O=C(Cc1cccc(F)c1)NC1CCCC1,-4.2% (inactive)
9,O=C(Cc1ccc(-c2ccccc2)cc1)NC1CCC1,-12.2% (inactive)
10,CS(=O)(=O)c1ccc(CC(=O)NC2CCCC2)cc1,-47.4% (inactive)
11,O=C(Cc1ccc(-c2ccccc2)cc1)NC1CCCCC1,-14.6% (inactive)
12,O=C(Cc1ccc(-c2ccccc2)cc1)NC1CCCC1,-13.9% (inactive) and -5.11% (inactive)
13,CCC(C)NC(=O)Cc1ccc(-c2ccccc2)cc1 (centres undefined),-31.1% (inactive)
14,CCCn1nnnc1NCc1ccc(C(C)C)cc1,-51.3% (inactive)
15,COc1ccc(CC(=O)NC2CCCC2)cc1,-4.11% (inactive)
16,CCCn1nnnc1NCc1ccc(N2CCCC2)cc1,-55.4% (inactive)
17,O=C(NCc1ccc(-c2ccccc2)cc1)C1CCCC1,-17% (inactive)
18,O=C(Cc1cccc(OC(F)(F)F)c1)NC1CCCC1,-5.92% (inactive)
19,CCn1nnnc1NCc1ccc(N2CCCC2)cc1,-52.6% (inactive)
20,O=C(Cc1ccccc1OC(F)(F)F)NC1CCCC1,-14.6% (inactive)
21,O=C(Cc1ccccc1F)NC1CCCC1,0.357% (inactive)
22,O=C(Cc1ccc(-c2ccccc2)cc1)NC1CCOCC1,-9.06% (inactive)
23,CC(C)c1ccc(CNc2nnnn2C)cc1,-24.7% (inactive)

# Same assay, conditions: V. cholerae DH231 delta cqsS, luxCDABE luminescence, 6 h; measured here: test 1 replicate run; at 80 µM; test 1; stronger effect = higher value
row,SMILES,max activity (light induction)
1,CCn1nnc(NCc2ccc(C)cc2)n1,-23%
2,Cn1nnnc1NCc1ccc(N2CCCC2)cc1,-32.2%
3,CCn1nnnc1NCc1ccc(C(C)C)cc1,-24.1% and -23.5%
4,CCCn1nnnc1NCc1ccc(C(C)C)cc1,-24.4%
5,CCCn1nnnc1NCc1ccc(N2CCCC2)cc1,-46.1%
6,CCn1nnnc1NCc1ccc(N2CCCC2)cc1,-42.4%
